Assay results: PubChem BioAssay (NCI)
About 83,000 compounds went through this panel and 20% of them were active in at least one assay; those are over-represented in the sample as a whole.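 Treatment: one concentration, 48 hours, 96-well format. Scoring: percent growth, with anything below 10 considered active.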 A number with no mark means an inactive call. Calls of active or inactive are those of the source.

Experiments:
Assay in all cases: NCI-60 one-dose screen, 48 h (100 = growth as untreated, 0 = no growth, -100 = all killed)
Details in all cases: 10 µM unless noted
DU-145 prostate = test system: DU-145 prostate
K-562 leukemia = test system: K-562 leukemia
MALME-3M melanoma = test system: MALME-3M melanoma
MDA-MB-231 breast = test system: MDA-MB-231 breast
RXF 393 renal = test system: RXF 393 renal
SF-268 CNS = test system: SF-268 CNS
SF-295 CNS = test system: SF-295 CNS
SF-539 CNS = test system: SF-539 CNS
UACC-257 melanoma = test system: UACC-257 melanoma
M14 melanoma = test system: M14 melanoma
HCT-15 colon = test system: HCT-15 colon
HT29 colon = test system: HT29 colon
SNB-75 CNS = test system: SNB-75 CNS
SNB-19 CNS = test system: SNB-19 CNS
U251 CNS = test system: U251 CNS
PC-3 prostate = test system: PC-3 prostate
SK-MEL-5 melanoma = test system: SK-MEL-5 melanoma
UACC-62 melanoma = test system: UACC-62 melanoma
LOX IMVI melanoma = test system: LOX IMVI melanoma
SK-MEL-28 melanoma = test system: SK-MEL-28 melanoma

Structure (SMILES)	growth (DU-145 prostate)	growth (K-562 leukemia)	growth (MALME-3M melanoma)	growth (MDA-MB-231 breast)	growth (RXF 393 renal)	growth (SF-268 CNS)	growth (SF-295 CNS)	growth (SF-539 CNS)	growth (UACC-257 melanoma)	growth (M14 melanoma)	growth (HCT-15 colon)	growth (HT29 colon)	growth (SNB-75 CNS)	growth (SNB-19 CNS)	growth (U251 CNS)	growth (PC-3 prostate)	growth (SK-MEL-5 melanoma)	growth (UACC-62 melanoma)	growth (LOX IMVI melanoma)	growth (SK-MEL-28 melanoma)
CSc1nn2c(-c3cc4cc(Br)ccc4oc3=O)ccnc2c1C#N	110%	104%	120%	105%	109%	103%	103%	106%	106%	104%	102%	114%	90.5%	105%	102%	105%	101%	99.7%	97.4%	105%
Cc1c(Cl)cccc1NC(=O)c1sc2nc3c(cc2c1N)CCCC3	39.9%	13.7%	67.7%	49.5%	40%	49.3%	8.07% (active)	4.43% (active)	37.7%	25.3%	24.1%	8.28% (active)	29.6%	32.6%	21%	42.1%	31%	17.3%	39.1%	68.6%
O=C(COc1ccc(/C=C2\Oc3ccccc3C2=O)cc1)Nc1nccs1	109%	70.1%	98.1%	76.6%	95.5%	75.1%	116%	99.9%	113%	105%	104%	107%	51.3%	102%	90.9%	78.7%	105%	90.6%	85.1%	129%
COc1cc2cc(Oc3ccc(NC(=O)Nc4ccc(Cl)c(Cl)c4)cc3)c(C)nc2cc1OCCN1CCCCC1	97%	-35.7% (active)	13.9%	91.4%	73.7%	92%	99.1%	86.8%	93.6%	-33.4% (active)	71.6%	19.9%	96.8%	99.3%	53.2%	-30.2% (active)	89%	106%	99.1%	98.2%
[2H]C([2H])([2H])Oc1c(F)cccc1/C=C/C(=O)/C=C(O)/C=C/c1cccc(F)c1OC([2H])([2H])[2H]	103%	107%	100%	109%	106%	90.5%	102%	101%	82.7%	92.9%	81.4%	103%	114%	94.4%	87.8%	88.4%	101%	92%	85.8%	98.1%
O=C1C2C(c3cccs3)C=C(c3ccc(Cl)cc3)N2C(=S)N1c1ccccc1 (stereo not given)	110%	101%	115%	86.3%	102%	96.7%	104%	93%	105%	101%	112%	114%	97.9%	94.4%	97.9%	85.7%	97.8%	88.8%	98%	105%
COC(=O)c1ccc(-n2cc(CCCOS(=O)(=O)c3ccc(F)cc3)nn2)cc1	107%	95.5%	98.6%	106%	105%	98.6%	102%	96.7%	97.2%	104%	98.1%	101%	94.5%	93.9%	96.7%	93.4%	103%	92.5%	98.4%	101%
CC(C)n1nc(-c2ccc3oc(N)nc3c2)c2c(N)ncnc21	2.37% (active)	18.3%	-40.7% (active)	-15.1% (active)	-43.1% (active)	-1.05% (active)	-50.9% (active)	-43.7% (active)	-27.8% (active)	-18.8% (active)	0.972% (active)	4.07% (active)	-51.4% (active)	0.364% (active)	1.15% (active)	0.237% (active)	-40.3% (active)	-45% (active)	-16.4% (active)	-24% (active)
Nc1nc(=O)n([C@H]2CC=C(CO)O2)cc1F	107%	96.5%	97.9%	101%	99.3%	99.3%	102%	107%	95.4%	105%	101%	91.9%	102%	96.3%	95%	92.1%	100%	92.4%	92.5%	105%
CC/C(=C(/c1ccc(Cl)cc1)c1ccc(OCCN2CCCC2)cc1)c1ccccc1	80.4%	4.31% (active)	68.8%	73.6%	55.2%	73.3%	79%	74.8%	74%	37.1%	6.41% (active)	-25.4% (active)	96.3%	60.6%	32.1%	40.4%	22.4%	79.2%	32.4%	76.9%
O=c1ccc2nc(-c3ccccc3)nn(-c3ccccn3)c-2c1	105%	-24.3% (active)	50.1%	91.1%	26.8%	96.6%	103%	99.5%	72.3%	105%	33.9%	-46.5% (active)	106%	102%	94.4%	83.5%	76.6%	93.4%	49.6%	87.2%
CC(=O)[C@H]1CC[C@]2(C)[C@@H]1CC[C@@H]1[C@@]3(C)C/C(=C/c4cccnc4)C(=O)C(C)(C)[C@@H]3CC[C@]12C	85.3%	30.3%	82.6%	83.9%	97.7%	79.7%	89.8%	97.6%	63.4%	71.8%	54.4%	57.1%	106%	87.1%	60.7%	26.9%	38.9%	59.9%	87.6%	94.9%
Nc1c(C(=O)c2ccc(Cl)cc2)sc(Nc2ccccc2)c1-c1nc2ccccc2s1	25.5%	55.2%	20.7%	18.8%	72.8%	45.5%	-24.4% (active)	43.2%	58.8%	30.6%	39.7%	17.9%	18.1%	62.1%	4.94% (active)	10.3%	55.1%	7.88% (active)	17.8%	42.6%
CCOC(=O)c1c(C)c2c(n1Cc1ccccc1)CSc1cc(C#N)c(=O)[nH]c1-2	83.9% [100 µM]	75.5% [100 µM]	55% [100 µM]	54.8% [100 µM]	26.6% [100 µM]	67.5% [100 µM]	43.6% [100 µM]	52.6% [100 µM]	121% [100 µM]	90.4% [100 µM]	66.3% [100 µM]	71% [100 µM]	25.4% [100 µM]	89.3% [100 µM]	49.8% [100 µM]	70% [100 µM]	100% [100 µM]	70.9% [100 µM]	72.9% [100 µM]	105% [100 µM]
CCOC(=O)C1=CCC(n2cc(F)c(=O)[nH]c2=O)O1 (stereo not given)	97.6%	108%	112%	115%	171%	101%	114%	100%	99.7%	97.8%	104%	105%	121%	108%	95.6%	102%	104%	108%	94.7%	114%
